Results on eight compounds are retold here after publication PMC5540273 (PLoS ONE, 2017).

In test [1] the test system is PRKCQ. Particulars: n = 1.
Test [2] has as its system PRKD1. Particulars: concentration: 1 μM, replicates: in singlicate; n = 1.
Test [3] deals with PRKD2. Particulars: n = 1.
Test [4] has as its system PRKD3. Particulars: n = 1.
For test [5], the system named is PRKG1. As to conditions: n = 1.
Test [6] relates to PRKG2. Particulars: n = 1.
Test [7] has as its system T1, PRKR.
T1 construct: gene EIF2AK2
As to conditions: n = 1.

Test [8] has as its system PRKX. Particulars: n = 1.
The test system of test [9] is PRP4. Particulars: n = 1.
Test [10] relates to T2, PYK2.
T2 construct: gene PTK2B
Particulars: n = 1.

The subject of test [11] is QSK. Particulars: n = 1.
Test [12] deals with RAF1. As to conditions: n = 1.
The subject of test [13] is RET. As to conditions: n = 1.
The test system of test [14] is RIOK1. Particulars: n = 1.
Test [15] relates to RIOK2. As to conditions: n = 1.
For test [16], the system named is RIOK3. As to conditions: n = 1.
Test [17] concerns RIPK1. As to conditions: n = 1.
The test system of test [18] is RIPK2. As to conditions: n = 1.
For test [19], the system named is RIPK4. Particulars: n = 1.
Test [20] relates to RIPK5. As to conditions: concentration: 1 μM, replicates: in singlicate; n = 1.
[21] abbreviates: concentration: 1 μM, replicates: in singlicate.
Where [22] appears, read: concentration: 1 μM,replicates: in singlicate, 1 µM.

Values joined by “and” are separate entries in the source; they are usually repeats but may differ in a detail not shown here. Equal entries are not always repeated. Where two headings read alike, the source gives them in different places.
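Note: KINOMEscan kinase panel screen.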

In the case of `Cn1ccc2ncnc(Oc3cccc(C(=O)Nc4ccccc4)c3)c21`, the “%Inh” value in test [1] (setting [21]) is 0%; in test [2] it was 0%; in test [3] (setting [21]) it was 9%; in test [4] (setting [21]), 0%; in test [5] (setting [21]), 3%; in test [6] (setting [21]), 0%. Besides, the “%Inh” value in test [7] (setting [21]) was 0%; in test [8] (setting [21]) it was 0%; in test [9] (setting [21]), 5%; in [10] (setting [21]), 0%; in test [11] (setting [21]), 0%; in [12] (setting [21]), 5%. For the same compound, the “%Inh” value in test [13] (setting [21]) amounted to 14%; in test [14] (setting [21]), 38%; in test [15] (setting [21]) it was 0%; in [16] (setting [21]) it was 23%; in [17] (setting [21]) it was 0%; in test [18] (setting [21]) it was 15%. Also, the entries for the “%Inh” value in [19] (setting [21]) and in test [20] were 18% and 0%, respectively.
Turning to `Cc1ccc(NC(=O)Nc2cc(C(C)(C)C)nn2-c2ccccc2)cc1` [GSK1014915], the “%Inh” value in test [1] (setting [21]) is recorded as 0%; in test [2], 7%; in test [3] (setting [21]), 0%; in test [4] (setting [21]), 18%; in test [5] (setting [21]) it was 11%; in test [6] (setting [21]), 0%. For the same compound, the “%Inh” value came out at 0% in test [7] (setting [21]); 57% in test [8] (setting [21]); 1% in test [9] (setting [21]); 4% in [10] (setting [21]); 13% in test [11] (setting [21]); 89% in [12] (setting [21]). Moreover, the “%Inh” value in test [13] (setting [21]) was determined as 46%; in test [14] (setting [21]), 18%; in test [15] (setting [21]), 0%; in test [16] (setting [21]), 0%; in test [17] (setting [21]), 9%; in test [18] (setting [21]), 6%. Also, the “%Inh” value worked out at 12% in test [19] (setting [21]) and 0% in [20].
As to `Cc1cccc(-c2nc(Nc3ccncc3)c3ccccc3n2)n1` [GW855857], the “%Inh” value is listed as 0% in [1] (setting [21]); 86% in [2]; 99% in test [3] (setting [21]); 69% in [4] (setting [21]); 7% in test [5] (setting [21]); 0% in [6] (setting [21]). Besides, the “%Inh” value came out at 2% in [7] (setting [21]); 0% in [8] (setting [21]); 17% in test [9] (setting [21]); 4% in [10] (setting [21]); 0% in test [11] (setting [21]); 39% in [12] (setting [21]). For the same compound, the “%Inh” value is listed as 9% in test [13] (setting [21]); 0% in [14] (setting [21]); 0% in [15] (setting [21]); 35% in test [16] (setting [21]); 4% in test [17] (setting [21]); 71% in test [18] (setting [21]). Moreover, the “%Inh” value in test [19] (setting [21]) and in test [20] was 0% each time.
As for `CSc1nn2c(=O)cc(N3CCOCC3)nc2n1Cc1cccc(C(F)(F)F)c1C` [GSK2363608], the “%Inh” value in [1] (setting [22]) is 0% and 66%; in test [2] it was 0%; in [3] (setting [22]) it was 7% and 4%; in test [4] (setting [22]), 21% and 0%; in test [5] (setting [22]) it was 39% and 1%; in test [6] (setting [22]) it was 16% and 0%. The “%Inh” value in [7] (setting [22]) was 5% and 0%; in test [8] (setting [22]) it was 36% and 0%; in [9] (setting [22]), 32% and 12%; in test [10] (setting [22]) it was 0% and 17%; in test [11] (setting [22]) it was 55% and 8%; in test [12] (setting [22]), 14% and 11%. Moreover, the “%Inh” value in [13] (setting [22]) was 19% and 56%; in test [14] (setting [22]) it was 37% and 10%; in test [15] (setting [22]) it was 19% and 5%; in [16] (setting [22]), 39% and 0%; in [17] (setting [22]), 26% and 0%; in test [18] (setting [22]), 0% and 14%. Moreover, the “%Inh” value in test [19] (setting [22]) was 22% and 13%; in test [20], 0%.
Take `COc1cc(Nc2nccc(N3CCC(NC(=O)Nc4cc(C)ccc4C)C3)n2)cc(OC)c1OC` (stereo not shown) [GSK1379762]: the “%Inh” value in test [1] (setting [21]) is recorded as 0%; in [2], 0%; in test [3] (setting [21]), 0%; in [4] (setting [21]) it was 37%; in test [5] (setting [21]) it was 0%; in test [6] (setting [21]) it was 0%. Besides, the “%Inh” value in test [7] (setting [21]) amounted to 0%; in test [8] (setting [21]) it was 41%; in [9] (setting [21]) it was 43%; in [10] (setting [21]), 3%; in [11] (setting [21]), 0%; in test [12] (setting [21]), 19%. Also, the “%Inh” value in [13] (setting [21]) is listed as 25%; in [14] (setting [21]) it was 60%; in test [15] (setting [21]), 6%; in test [16] (setting [21]) it was 34%; in test [17] (setting [21]), 4%; in [18] (setting [21]), 8%. The “%Inh” value in [19] (setting [21]) stood at 18%; in test [20], 0%.
On to `Fc1cc(Cl)ccc1Nc1ccnc2cc(I)ccc12` [GW551191], for which the “%Inh” value in test [1] (setting [21]) is 18%; in test [2], 1%; in [3] (setting [21]) it was 0%; in test [4] (setting [21]) it was 0%; in test [5] (setting [21]) it was 5%; in test [6] (setting [21]), 0%. Further, the “%Inh” value in test [7] (setting [21]) turned out to be 0%; in [8] (setting [21]), 0%; in test [9] (setting [21]), 13%; in test [10] (setting [21]), 1%; in test [11] (setting [21]), 37%; in test [12] (setting [21]), 10%. The “%Inh” value was found to be 53% in [13] (setting [21]); 31% in test [14] (setting [21]); 0% in [15] (setting [21]); 19% in test [16] (setting [21]); 0% in [17] (setting [21]); 67% in [18] (setting [21]). In addition, the results for the “%Inh” value in test [19] (setting [21]) and in test [20] were 12% and 0%, respectively.
`CCn1c(-c2cccnc2O)nc2cnccc21` [SB-736715]: the “%Inh” value in [1] (setting [21]), in test [2], in test [3] (setting [21]), in test [4] (setting [21]), in [5] (setting [21]) and in test [6] (setting [21]) was 0% each time. Also, the “%Inh” value in test [7] (setting [21]), in test [8] (setting [21]), in [9] (setting [21]), in test [10] (setting [21]), in test [11] (setting [21]) and in test [12] (setting [21]) was 0% in each case. The “%Inh” value in test [13] (setting [21]) is reported as 5%; in test [14] (setting [21]), 6%; in test [15] (setting [21]) it was 0%; in test [16] (setting [21]), 0%; in test [17] (setting [21]) it was 0%; in test [18] (setting [21]), 0%. For the same compound, the “%Inh” value in [19] (setting [21]) came to 21%; in test [20], 0%.
With `Nc1ncnc2[nH]c(-c3ccccc3)nc12` [AH5015], the “%Inh” value in [1] (setting [21]) is 0%; in [2], 0%; in test [3] (setting [21]) it was 0%; in test [4] (setting [21]), 9%; in [5] (setting [21]) it was 6%; in [6] (setting [21]), 0%. Further, the “%Inh” value was 0% in test [7] (setting [21]); 0% in test [8] (setting [21]); 30% in test [9] (setting [21]); 0% in test [10] (setting [21]); 0% in [11] (setting [21]); 42% in [12] (setting [21]). The “%Inh” value is 0% in test [13] (setting [21]); 0% in test [14] (setting [21]); 4% in test [15] (setting [21]); 0% in test [16] (setting [21]); 16% in test [17] (setting [21]); 6% in [18] (setting [21]). For the same compound, the “%Inh” value is recorded as 17% in [19] (setting [21]) and 8% in test [20].
